Results on one sequence are retold here after paper PMC7862700, “An all-to-all approach to the identification of sequence-specific readers for epigenetic DNA modifications on cytosine”.

Common to all, as to assay: DAPPL (digital affinity profiling via proximity ligation, sequencing); 10 mM Tris-HCl pH 7.5, 50 mM NaCl, 1 mM DTT, 4% glycerol, room temperature, 30 min; GST-TFs on glutathione beads, 16-mer random dsDNA library, 0.1% formaldehyde crosslink after washing; high values mean tight binding
What all share (conditions): protein: recombinant; tags: N-terminal GST; dsDNA, one strand shown

One assay deals with T1, ELK1 (Homo sapiens, UniProt P19419 1-428).
T1 sequence: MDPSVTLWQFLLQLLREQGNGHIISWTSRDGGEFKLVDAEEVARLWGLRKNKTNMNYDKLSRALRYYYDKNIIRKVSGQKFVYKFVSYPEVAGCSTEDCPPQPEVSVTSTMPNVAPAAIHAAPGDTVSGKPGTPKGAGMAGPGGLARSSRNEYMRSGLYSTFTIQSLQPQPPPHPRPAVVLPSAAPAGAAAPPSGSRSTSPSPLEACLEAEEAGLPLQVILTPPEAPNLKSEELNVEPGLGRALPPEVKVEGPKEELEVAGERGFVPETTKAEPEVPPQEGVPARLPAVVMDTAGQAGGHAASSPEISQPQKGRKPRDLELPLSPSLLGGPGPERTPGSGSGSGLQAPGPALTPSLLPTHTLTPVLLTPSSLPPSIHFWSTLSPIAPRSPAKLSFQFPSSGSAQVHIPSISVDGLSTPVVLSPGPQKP
The gist of the method: (§1)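 Beads coated with glutathione captured GST-fused human transcription factors that had been expressed in yeast, and the factors were then given DNA barcodes and pooled with a tag-only sample. The pools were incubated with 200 nmole of a random double-stranded 16-mer DNA library in Tris/NaCl/DTT/glycerol buffer for 30 min at room temperature, washed, crosslinked with 0.1% formaldehyde and proximity-ligated with BsaI/T4 ligase at 37 °C for 1 h. PCR amplification and Illumina NextSeq500 sequencing came last. Binding signal is each hexamer's read frequency for a factor divided by its frequency for the tag-only sample.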

The next assay deals with T2, GABPA (Homo sapiens, UniProt Q06546 1-454).
T2 sequence: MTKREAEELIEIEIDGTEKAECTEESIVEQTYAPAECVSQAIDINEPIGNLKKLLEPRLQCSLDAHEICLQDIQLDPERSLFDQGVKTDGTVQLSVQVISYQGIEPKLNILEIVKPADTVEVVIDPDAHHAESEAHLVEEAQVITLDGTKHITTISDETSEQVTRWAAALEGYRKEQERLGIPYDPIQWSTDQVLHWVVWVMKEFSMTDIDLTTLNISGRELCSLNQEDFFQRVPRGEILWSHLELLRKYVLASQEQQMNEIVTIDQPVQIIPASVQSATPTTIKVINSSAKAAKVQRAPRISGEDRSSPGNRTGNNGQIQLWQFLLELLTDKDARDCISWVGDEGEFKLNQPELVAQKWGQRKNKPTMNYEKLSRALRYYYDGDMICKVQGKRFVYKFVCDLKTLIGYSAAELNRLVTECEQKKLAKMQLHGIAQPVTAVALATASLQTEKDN
An outline of the steps:
as §1

A further assay has as its target T3, ERG (Homo sapiens, UniProt P11308 1-479).
T3 sequence: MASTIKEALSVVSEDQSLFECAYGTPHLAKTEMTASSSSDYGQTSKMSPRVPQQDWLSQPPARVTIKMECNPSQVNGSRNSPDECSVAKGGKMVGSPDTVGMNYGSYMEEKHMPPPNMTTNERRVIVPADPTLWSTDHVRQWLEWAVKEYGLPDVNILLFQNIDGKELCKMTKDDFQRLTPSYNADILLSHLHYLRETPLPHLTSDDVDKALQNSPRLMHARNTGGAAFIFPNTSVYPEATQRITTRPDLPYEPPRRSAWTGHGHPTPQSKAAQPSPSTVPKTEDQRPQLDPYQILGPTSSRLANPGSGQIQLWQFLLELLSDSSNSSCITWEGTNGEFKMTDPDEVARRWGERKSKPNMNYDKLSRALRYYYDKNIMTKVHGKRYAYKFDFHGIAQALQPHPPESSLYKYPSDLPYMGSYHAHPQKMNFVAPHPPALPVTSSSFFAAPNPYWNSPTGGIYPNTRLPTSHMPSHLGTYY
An outline of the steps: as §1

A further assay concerns the target ELF1 (Homo sapiens, UniProt P32519 1-619). The gist of the method: as §1
The target of another assay is T4, EHF (Homo sapiens, UniProt Q9NZC4 1-300).
T4 sequence: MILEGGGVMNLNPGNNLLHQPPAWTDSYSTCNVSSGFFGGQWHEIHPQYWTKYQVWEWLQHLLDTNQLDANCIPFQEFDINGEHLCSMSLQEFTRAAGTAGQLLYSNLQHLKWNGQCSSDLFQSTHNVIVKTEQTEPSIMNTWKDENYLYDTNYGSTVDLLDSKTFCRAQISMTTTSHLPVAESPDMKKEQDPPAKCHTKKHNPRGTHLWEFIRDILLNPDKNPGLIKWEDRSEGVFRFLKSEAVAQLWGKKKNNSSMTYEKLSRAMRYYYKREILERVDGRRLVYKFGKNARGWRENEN
The gist of the method:
as §1

A further assay concerns the target SPI1 (Homo sapiens, UniProt P17947 1-270). An outline of the steps: as §1
Another assay addresses SPIB (Homo sapiens, UniProt Q01892 1-262). An outline of the steps: as §1
Another assay concerns the target T5, FEV (Homo sapiens, UniProt Q99581 1-238).
T5 sequence: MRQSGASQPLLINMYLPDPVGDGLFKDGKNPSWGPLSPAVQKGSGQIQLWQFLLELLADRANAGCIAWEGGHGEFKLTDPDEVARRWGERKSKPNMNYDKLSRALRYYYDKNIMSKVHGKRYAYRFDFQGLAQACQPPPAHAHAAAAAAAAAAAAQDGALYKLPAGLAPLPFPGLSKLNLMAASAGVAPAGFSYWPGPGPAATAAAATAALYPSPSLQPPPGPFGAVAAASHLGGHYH
The gist of the method: as §1

The target of a further assay is ETV5 (Homo sapiens, UniProt P41161 1-510). An outline of the steps: as §1
ETV5, sequence (P41161 whole entry): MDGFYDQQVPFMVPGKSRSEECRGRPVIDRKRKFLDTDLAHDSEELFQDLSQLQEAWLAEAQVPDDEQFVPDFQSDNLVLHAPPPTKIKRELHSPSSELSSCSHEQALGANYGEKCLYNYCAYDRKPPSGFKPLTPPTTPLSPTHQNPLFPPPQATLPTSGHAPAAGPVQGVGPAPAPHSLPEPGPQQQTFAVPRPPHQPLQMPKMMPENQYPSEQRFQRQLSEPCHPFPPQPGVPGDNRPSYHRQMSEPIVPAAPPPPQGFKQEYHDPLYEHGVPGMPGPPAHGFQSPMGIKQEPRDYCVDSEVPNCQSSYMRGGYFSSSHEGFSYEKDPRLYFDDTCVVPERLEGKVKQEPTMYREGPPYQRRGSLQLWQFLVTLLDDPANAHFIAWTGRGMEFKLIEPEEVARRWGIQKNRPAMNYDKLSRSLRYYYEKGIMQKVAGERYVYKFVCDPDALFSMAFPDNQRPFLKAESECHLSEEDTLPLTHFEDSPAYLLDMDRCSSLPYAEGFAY
The next assay has as its target ELF4 (Homo sapiens, UniProt Q99607 1-663). The gist of the method:
as §1

The next assay concerns the target T6, ELK4 (Homo sapiens, UniProt P28324-2 1-405).
T6 sequence: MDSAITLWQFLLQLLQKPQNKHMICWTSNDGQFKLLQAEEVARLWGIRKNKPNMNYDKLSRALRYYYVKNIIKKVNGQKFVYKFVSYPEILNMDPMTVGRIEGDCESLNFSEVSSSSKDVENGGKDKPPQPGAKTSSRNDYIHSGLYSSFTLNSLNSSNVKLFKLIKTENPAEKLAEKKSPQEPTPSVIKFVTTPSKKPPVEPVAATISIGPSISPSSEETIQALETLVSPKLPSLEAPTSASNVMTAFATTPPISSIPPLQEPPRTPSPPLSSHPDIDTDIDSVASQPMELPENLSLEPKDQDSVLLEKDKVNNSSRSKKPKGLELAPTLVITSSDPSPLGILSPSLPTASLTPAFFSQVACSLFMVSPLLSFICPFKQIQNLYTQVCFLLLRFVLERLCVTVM
The gist of the method: as §1

A further assay concerns the target T7, ETV2 (Homo sapiens, UniProt O00321 1-342).
T7 sequence: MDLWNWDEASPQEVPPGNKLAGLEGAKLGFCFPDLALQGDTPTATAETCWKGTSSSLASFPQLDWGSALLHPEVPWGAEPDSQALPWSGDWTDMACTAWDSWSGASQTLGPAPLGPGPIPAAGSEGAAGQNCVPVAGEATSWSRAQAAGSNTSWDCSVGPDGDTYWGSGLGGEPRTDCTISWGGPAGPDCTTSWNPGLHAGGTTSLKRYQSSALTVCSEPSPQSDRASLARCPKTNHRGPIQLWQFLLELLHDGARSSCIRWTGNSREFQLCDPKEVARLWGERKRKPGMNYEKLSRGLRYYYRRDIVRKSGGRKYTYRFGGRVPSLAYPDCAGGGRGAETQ
An outline of the steps:
as §1

Another assay deals with ETV1 (Homo sapiens, UniProt P50549 1-477). The gist of the method: as §1
ETV1, sequence (P50549 whole entry): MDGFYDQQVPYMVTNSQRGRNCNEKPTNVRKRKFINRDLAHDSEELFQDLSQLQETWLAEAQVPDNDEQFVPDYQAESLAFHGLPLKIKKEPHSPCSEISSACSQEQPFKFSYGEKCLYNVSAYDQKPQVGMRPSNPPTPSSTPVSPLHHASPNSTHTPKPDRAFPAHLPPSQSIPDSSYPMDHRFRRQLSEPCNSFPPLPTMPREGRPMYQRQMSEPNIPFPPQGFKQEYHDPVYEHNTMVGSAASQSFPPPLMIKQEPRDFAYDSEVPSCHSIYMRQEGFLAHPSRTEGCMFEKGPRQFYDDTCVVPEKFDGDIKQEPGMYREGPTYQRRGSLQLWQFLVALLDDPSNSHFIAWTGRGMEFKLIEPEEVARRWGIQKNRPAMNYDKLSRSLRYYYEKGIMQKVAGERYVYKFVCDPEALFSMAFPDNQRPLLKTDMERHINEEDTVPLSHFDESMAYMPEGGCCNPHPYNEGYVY
The target in another assay is T8, ERF (Homo sapiens, UniProt P50548 1-548).
T8 sequence: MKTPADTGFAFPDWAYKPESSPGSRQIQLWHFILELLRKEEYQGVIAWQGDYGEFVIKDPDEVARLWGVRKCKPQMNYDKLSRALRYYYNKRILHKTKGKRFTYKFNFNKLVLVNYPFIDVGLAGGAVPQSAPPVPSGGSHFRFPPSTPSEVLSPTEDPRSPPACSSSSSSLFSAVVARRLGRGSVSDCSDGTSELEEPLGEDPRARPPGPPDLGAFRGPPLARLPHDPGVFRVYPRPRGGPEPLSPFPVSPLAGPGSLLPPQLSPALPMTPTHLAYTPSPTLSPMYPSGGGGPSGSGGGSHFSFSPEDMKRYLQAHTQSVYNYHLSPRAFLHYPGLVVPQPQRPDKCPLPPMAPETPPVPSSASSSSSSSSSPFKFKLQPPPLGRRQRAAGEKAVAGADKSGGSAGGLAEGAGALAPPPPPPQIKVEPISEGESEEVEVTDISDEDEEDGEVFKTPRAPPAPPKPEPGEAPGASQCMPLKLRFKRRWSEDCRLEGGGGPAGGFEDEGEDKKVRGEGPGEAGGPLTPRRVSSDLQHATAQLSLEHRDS
An outline of the steps: as §1

For another assay, the target named is T9, ETS2 (Homo sapiens, UniProt P15036 1-469).
T9 sequence: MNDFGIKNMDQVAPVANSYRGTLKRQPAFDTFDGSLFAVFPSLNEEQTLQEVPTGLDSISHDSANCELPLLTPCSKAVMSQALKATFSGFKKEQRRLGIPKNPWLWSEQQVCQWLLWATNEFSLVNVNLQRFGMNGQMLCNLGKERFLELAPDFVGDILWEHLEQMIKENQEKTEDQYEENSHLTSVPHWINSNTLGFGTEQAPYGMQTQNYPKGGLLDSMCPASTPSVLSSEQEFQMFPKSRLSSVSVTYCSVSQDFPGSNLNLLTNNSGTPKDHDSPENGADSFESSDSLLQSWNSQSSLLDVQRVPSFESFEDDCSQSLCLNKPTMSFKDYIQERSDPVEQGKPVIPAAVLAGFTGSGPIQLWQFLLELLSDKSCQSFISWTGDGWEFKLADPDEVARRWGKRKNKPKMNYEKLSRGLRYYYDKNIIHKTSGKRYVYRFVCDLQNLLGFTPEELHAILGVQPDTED
The gist of the method: as §1

For another assay, the target named is T10, SPDEF (Homo sapiens, UniProt O95238 1-335).
T10 sequence: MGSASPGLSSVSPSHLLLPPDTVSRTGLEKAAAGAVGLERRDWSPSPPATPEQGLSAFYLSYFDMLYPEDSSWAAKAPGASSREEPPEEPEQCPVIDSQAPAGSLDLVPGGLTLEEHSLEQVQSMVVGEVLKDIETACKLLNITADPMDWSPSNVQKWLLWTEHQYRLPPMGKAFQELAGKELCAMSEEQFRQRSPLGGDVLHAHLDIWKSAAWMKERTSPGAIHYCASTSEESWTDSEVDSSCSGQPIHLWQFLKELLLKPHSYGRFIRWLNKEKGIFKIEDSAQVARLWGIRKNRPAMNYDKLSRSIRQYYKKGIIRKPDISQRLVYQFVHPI
The gist of the method:
as §1

The target in another assay is T11, ETV7 (Homo sapiens, UniProt Q9Y603 1-341).
T11 sequence: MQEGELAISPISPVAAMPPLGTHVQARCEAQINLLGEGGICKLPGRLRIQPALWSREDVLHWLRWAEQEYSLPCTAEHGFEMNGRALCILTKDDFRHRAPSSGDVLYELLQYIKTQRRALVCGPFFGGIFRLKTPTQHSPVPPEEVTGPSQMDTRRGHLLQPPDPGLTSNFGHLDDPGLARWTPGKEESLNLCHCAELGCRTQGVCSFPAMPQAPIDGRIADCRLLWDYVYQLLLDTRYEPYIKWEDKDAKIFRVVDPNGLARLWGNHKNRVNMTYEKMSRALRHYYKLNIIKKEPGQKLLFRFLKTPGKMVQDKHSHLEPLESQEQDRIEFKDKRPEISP
The gist of the method: as §1

The target in a further assay is ETV6 (Homo sapiens, UniProt P41212 1-452). An outline of the steps:
as §1

ELF4, sequence (Q99607 whole entry): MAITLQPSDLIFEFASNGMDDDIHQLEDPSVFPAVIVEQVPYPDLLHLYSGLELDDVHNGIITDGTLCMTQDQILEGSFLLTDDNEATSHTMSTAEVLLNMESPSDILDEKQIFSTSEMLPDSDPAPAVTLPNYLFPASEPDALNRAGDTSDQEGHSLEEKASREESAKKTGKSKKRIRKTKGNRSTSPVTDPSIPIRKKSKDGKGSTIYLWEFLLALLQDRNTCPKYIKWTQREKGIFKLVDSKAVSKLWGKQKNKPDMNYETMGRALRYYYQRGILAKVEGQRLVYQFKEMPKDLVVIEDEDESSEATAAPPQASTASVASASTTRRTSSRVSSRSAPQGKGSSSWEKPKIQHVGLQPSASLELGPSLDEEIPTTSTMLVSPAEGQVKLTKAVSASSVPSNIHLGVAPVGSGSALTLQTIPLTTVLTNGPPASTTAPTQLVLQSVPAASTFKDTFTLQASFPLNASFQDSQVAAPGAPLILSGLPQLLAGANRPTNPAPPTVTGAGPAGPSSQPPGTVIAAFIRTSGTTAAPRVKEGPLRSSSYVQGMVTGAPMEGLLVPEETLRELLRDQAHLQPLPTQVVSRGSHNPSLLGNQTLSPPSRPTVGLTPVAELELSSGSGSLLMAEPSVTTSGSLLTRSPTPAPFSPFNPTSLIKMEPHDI
ETV6, sequence (P41212 whole entry): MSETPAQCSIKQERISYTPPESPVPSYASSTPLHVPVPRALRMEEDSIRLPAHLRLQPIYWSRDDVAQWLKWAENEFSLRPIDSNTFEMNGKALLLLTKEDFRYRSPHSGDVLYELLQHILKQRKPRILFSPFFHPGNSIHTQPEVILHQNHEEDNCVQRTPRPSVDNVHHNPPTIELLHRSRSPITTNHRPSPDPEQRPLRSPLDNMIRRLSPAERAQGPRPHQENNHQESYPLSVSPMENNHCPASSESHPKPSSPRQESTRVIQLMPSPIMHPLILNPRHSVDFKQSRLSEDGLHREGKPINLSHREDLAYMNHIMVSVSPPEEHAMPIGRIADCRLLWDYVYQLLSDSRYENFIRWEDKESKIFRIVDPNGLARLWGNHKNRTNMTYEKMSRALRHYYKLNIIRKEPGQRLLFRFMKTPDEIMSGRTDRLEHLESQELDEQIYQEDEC
ELF1, sequence (P32519 whole entry): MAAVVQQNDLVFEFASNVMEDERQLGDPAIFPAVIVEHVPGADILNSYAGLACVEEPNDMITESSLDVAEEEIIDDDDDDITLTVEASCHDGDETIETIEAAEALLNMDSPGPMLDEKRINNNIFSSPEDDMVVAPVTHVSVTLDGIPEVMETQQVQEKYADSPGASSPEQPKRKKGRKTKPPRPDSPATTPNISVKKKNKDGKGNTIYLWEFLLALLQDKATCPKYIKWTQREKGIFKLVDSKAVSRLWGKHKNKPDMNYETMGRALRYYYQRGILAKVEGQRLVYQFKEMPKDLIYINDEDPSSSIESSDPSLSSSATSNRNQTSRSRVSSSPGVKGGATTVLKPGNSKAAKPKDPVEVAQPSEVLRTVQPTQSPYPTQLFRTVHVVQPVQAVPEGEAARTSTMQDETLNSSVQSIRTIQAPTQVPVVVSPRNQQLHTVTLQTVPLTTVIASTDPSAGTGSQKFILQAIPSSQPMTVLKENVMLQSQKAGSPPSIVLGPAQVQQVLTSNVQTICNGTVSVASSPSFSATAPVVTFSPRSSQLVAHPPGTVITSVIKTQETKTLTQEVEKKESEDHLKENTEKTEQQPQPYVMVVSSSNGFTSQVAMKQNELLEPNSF
SPIB, sequence (Q01892 whole entry): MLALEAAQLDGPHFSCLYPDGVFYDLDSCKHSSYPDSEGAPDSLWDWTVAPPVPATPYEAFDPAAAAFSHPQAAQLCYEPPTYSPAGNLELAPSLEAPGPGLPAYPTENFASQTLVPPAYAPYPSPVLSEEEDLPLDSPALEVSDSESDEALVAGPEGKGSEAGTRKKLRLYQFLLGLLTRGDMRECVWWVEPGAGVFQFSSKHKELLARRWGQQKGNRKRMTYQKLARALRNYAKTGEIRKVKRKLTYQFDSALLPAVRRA

Regarding CATACA, the binding signal in the assay with ELK1 was 1.04 fold enrichment (6-mer frequency, TF over GST control); with GABPA it was 1.08 fold enrichment (6-mer frequency, TF over GST control); with ERG it was 1.07 fold enrichment (6-mer frequency, TF over GST control); with ELF1, 1.06 fold enrichment (6-mer frequency, TF over GST control); with EHF, 1.03 fold enrichment (6-mer frequency, TF over GST control); with SPI1, 1.05 fold enrichment (6-mer frequency, TF over GST control). Further, the binding signal was 1.08 fold enrichment (6-mer frequency, TF over GST control) in the assay with SPIB; 1.07 fold enrichment (6-mer frequency, TF over GST control) with FEV; 1.05 fold enrichment (6-mer frequency, TF over GST control) with ETV5; 1.15 fold enrichment (6-mer frequency, TF over GST control) in the assay with ELF4; 1.06 fold enrichment (6-mer frequency, TF over GST control) with ELK4; 1.1 fold enrichment (6-mer frequency, TF over GST control) with ETV2. Moreover, the binding signal with ETV1 was 1.02 fold enrichment (6-mer frequency, TF over GST control); with ERF it was 1.15 fold enrichment (6-mer frequency, TF over GST control); with ETS2, 1.06 fold enrichment (6-mer frequency, TF over GST control); in the assay with SPDEF, 1.05 fold enrichment (6-mer frequency, TF over GST control); in the assay with ETV7 it was 1.1 fold enrichment (6-mer frequency, TF over GST control); with ETV6, 1.01 fold enrichment (6-mer frequency, TF over GST control).
